Bioassay records as filed in PubChem.
CASP6 VEID inh = caspase-6 (human) enzyme inhibition; P55212; purified caspase-6, Z-VEID-R110 cleavage fluorescence; inhibition, % at 12.5 µM; 350,000 compounds, 0.53% hits; AID 686996;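 active = mean inhibition across replicates at least about 35%, with every replicate also reaching that limit, limit read from the data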
Target sequence (P55212 24-179 limits assumed): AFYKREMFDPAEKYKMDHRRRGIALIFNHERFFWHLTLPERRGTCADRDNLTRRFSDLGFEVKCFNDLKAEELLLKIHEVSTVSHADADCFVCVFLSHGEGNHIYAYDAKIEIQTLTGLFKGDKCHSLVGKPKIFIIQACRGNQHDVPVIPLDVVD
Target sequence (P55212 194-293 limits assumed): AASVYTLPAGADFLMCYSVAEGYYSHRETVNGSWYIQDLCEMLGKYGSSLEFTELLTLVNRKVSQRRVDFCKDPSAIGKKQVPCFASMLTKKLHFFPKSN
SIRT5 block = inhibitors of human sirtuin-5 desuccinylase; Purified SirT5, succinyl-peptide AMC, trypsin-coupled fluorescence; inhibition, % at 15 µM; 330,000 compounds, 1.1% hits; in the data active = inhibition above about 15%
Target sequence (Q9NXA8 whole entry, looked up): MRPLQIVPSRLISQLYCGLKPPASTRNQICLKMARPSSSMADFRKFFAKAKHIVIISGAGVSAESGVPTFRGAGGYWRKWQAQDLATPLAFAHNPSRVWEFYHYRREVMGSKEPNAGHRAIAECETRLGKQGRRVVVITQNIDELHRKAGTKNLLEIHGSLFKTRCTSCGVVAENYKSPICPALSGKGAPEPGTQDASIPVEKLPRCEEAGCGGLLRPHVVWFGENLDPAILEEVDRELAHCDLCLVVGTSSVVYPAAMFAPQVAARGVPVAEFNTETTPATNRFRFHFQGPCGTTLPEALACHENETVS
SUMO HTRF inh = inhibitors of human SUMOylation (UBC9); inhibition, % at 35 µM; 290,000 compounds, 0.36% hits; HTRF SUMOylation assay, SAE1/SAE2 + UBC9, in vitro; in the data active = inhibition above about 50%, passing the limit was not always enough
NSD2 HMT inh = inhibitors of human histone methyltransferase NSD2; 310,000 compounds, 0.54% hits; NSD2 peptide methylation, AlphaScreen, 120 min; AID 743445; O96028; inhibition, % at 12.5 µM; in the data active = inhibition above about 50%
Of the large screens only hits and unclear results are named; the others gave an inactive call; ! = a repeat was not active. The list is not random: actives were taken first. Their share in the collection is about 1.6%.

O=C(CSc1nc2ccccc2c(=O)[nH]1)Nc1ccc(C(=O)O)cc1	CASP6 VEID inh 37
Cc1noc(/C=C/N(C)C)c1S(=O)(=O)N1CCCC(C(=O)N2CCCCC2)C1 (configuration not stated)	SIRT5 block 17 (no result: NSD2 HMT inh)
C[C@H]1CN([C@@H](C)CO)C(=O)CCCn2cc(nn2)CO[C@@H]1CN(C)C(=O)CCCN(C)C	none (no result: SUMO HTRF inh, NSD2 HMT inh)
CNC(=O)C[C@@H]1CC[C@H]2[C@@H](COc3ccc(NC(=O)Nc4cccc(C)c4)cc3C(=O)N2C)O1	none (no result: SUMO HTRF inh, NSD2 HMT inh)
CCCn1c(=O)c2sccc2n2c(CCCC(=O)NCc3ccco3)nnc12	CASP6 VEID inh 58
CN1c2ccc(-c3ccc(F)cc3)cc2[C@H]2[C@H](CCN2C(=O)c2ccncc2)[C@H]1CO	none (no result: CASP6 VEID inh, SUMO HTRF inh, NSD2 HMT inh)
Nc1c(C=C2C=CC(=O)C=C2)c(=O)nc2sc(CC(=O)N3CCOCC3)nn12	SIRT5 block 23
COc1cc(/C=C2\NC(=O)NC2=O)cc(Br)c1OC	SIRT5 block 17
Cc1noc(C)c1NC(=O)Nc1cccc2c1O[C@H](CN(C)S(=O)(=O)c1cccs1)[C@@H](C)CN([C@@H](C)CO)C2=O	none (no result: CASP6 VEID inh, SUMO HTRF inh, NSD2 HMT inh)
O=C(OC1CCOC1=O)c1ccc(Cl)c(S(=O)(=O)N2CCOCC2)c1 (configuration not stated)	CASP6 VEID inh 40 (no result: SUMO HTRF inh)
CC1CCCC(NC(=O)COC(=O)CCSc2ccccc2)C1C (configuration not stated)	SIRT5 block 16
CCOC(=O)c1cnc2ccc(OCC)cc2c1NCCN1CCOCC1	none
CC(C)CC#Cc1ccc([C@H]2[C@H](CO)N3CCCCN(C(=O)Nc4ccccc4)C[C@@H]23)cc1	none (no result: CASP6 VEID inh, SUMO HTRF inh, NSD2 HMT inh)
CCCNC(=O)N(C)C[C@@H]1Oc2ncc(Br)cc2C(=O)N([C@H](C)CO)C[C@@H]1C	SIRT5 block 20! (no result: SUMO HTRF inh, NSD2 HMT inh)
C[C@H]1CN([C@@H](C)CO)C(=O)c2c(c3ccccc3n2C)-c2ccccc2CO[C@@H]1CN(C)Cc1ccc2c(c1)OCO2	SIRT5 block 19 (no result: SUMO HTRF inh, NSD2 HMT inh)
CC1CCCC(NC(=O)COC(=O)CCC(=O)c2cccs2)C1C (configuration not stated)	none (no result: SUMO HTRF inh)
C[C@@H]1CN([C@@H](C)CO)C(=O)Cc2cc(NC(=O)Cc3cn(C)c4ccccc34)ccc2O[C@H]1CN(C)C	none (no result: SUMO HTRF inh, NSD2 HMT inh)
CC(=O)N(C)C[C@@H]1Oc2ncc(C#CCc3ccccc3)cc2C(=O)N([C@@H](C)CO)C[C@H]1C	none (no result: SUMO HTRF inh, NSD2 HMT inh)
O=C(Nc1nc(-c2ccco2)c(-c2ccco2)s1)c1ccc(F)cc1F	none (no result: SUMO HTRF inh)
O=C(C[C@H]1C[C@@H]2c3cc(NC(=O)C4CCOCC4)ccc3O[C@@H]2[C@H](CO)O1)NCc1ccccc1	none (no result: SUMO HTRF inh, NSD2 HMT inh)
COc1ccccc1OCC(=O)NCC1CCCN(C(=O)c2ccccc2C(C)=O)C1 (configuration not stated)	SIRT5 block 17
COC1=C(Br)C(=O)c2ncccc2C1=O	CASP6 VEID inh 98 (no result: SUMO HTRF inh, NSD2 HMT inh)
Cc1ccc(C(=O)O)cc1-c1ccc(C=C2C(=O)c3ccccc3C2=O)o1	CASP6 VEID inh 37, NSD2 HMT inh 55
CCN(CC)C(=O)[C@H]1C[C@H](CC(=O)NC(C)(C)C)C(=O)N2CCc3c([nH]c4cc(-c5ccco5)ccc34)[C@]12C	none (no result: SUMO HTRF inh, NSD2 HMT inh)
CO[C@H]1CN(C)C(=O)c2cc(NC(=O)CC(F)(F)F)ccc2OC[C@H](C)N(C(=O)C2CCCCC2)C[C@H]1C	none (no result: SUMO HTRF inh, NSD2 HMT inh)
NC(=S)NN=C1CCC2(CCCCC2)CC1	SIRT5 block 25 (no result: SUMO HTRF inh)
COCC(=O)N1[C@H](CO)[C@H]2c3ccccc3N(C(=O)Nc3ccccc3F)C[C@H]21	none (no result: SUMO HTRF inh, NSD2 HMT inh)
Cc1ccc(C(=O)n2nc(-n3cccc3)c3c(C)cc(C)nc32)cc1	SIRT5 block 26
COc1ccc(-c2cccc(C3CC=CC4C3C(=O)N(Cc3ccccc3)C4c3ccc(C(F)(F)F)cc3)c2)cc1 (configuration not stated)	SIRT5 block 19 (no result: NSD2 HMT inh)
CC[C@@H](C)[C@H](NC(=O)Cc1c(C)c2c(cc(C)c3c(C)c(C)oc32)oc1=O)C(=O)O	none
Cc1cccc(NC(=O)Cn2c(O)c(N=NC(=O)c3ccccc3O)c3ccccc32)c1	SUMO HTRF inh 54 (no result: SIRT5 block)
CN(C(=O)CSc1nc(-c2ccccc2)c(-c2ccccc2)o1)C1CCS(=O)(=O)C1 (configuration not stated)	none
Cc1ccc2nc(SCC(=O)Nc3cc(C)on3)c(C)cc2c1	none
O=C1C2C(C(=O)N1/N=C/c1cc([N+](=O)[O-])ccc1O)C1C=CC2C12CC2 (configuration not stated)	none
CCOC(=O)c1ccccc1NC(=O)c1ccc2c(SCC(=O)O)c3c(nc2c1)CCCC3	SIRT5 block 22
COc1cc(Cl)c(C)cc1NC(=O)c1ccc2c(SCC(=O)O)c3c(nc2c1)CCCC3	none (no result: NSD2 HMT inh)
CN1C(=O)c2cc(NC(=O)c3ccc(F)cc3)ccc2OC[C@@H]2O[C@H](CC(=O)N3CCOCC3)CC[C@@H]21	none (no result: SUMO HTRF inh, NSD2 HMT inh)
O=C(NC1CCC1)[C@H]1[C@H](CO)[C@H]2Cn3c(ccc(-c4ccccc4)c3=O)[C@H]2N1Cc1ccccn1	none (no result: SUMO HTRF inh, NSD2 HMT inh)
C/C(CC(=O)N1CCN(C=O)CC1)=N\NC(=O)c1cc2ccccc2cc1O	SUMO HTRF inh 65 (no result: CASP6 VEID inh, SIRT5 block)
COc1cc(C(=O)Nc2ccc(C)cc2C(NCC(=O)NN)c2ccccc2)cc(OC)c1OC (configuration not stated)	SIRT5 block 19
COc1cnn(-c2ccc(Br)cc2)c(=O)c1SCc1ccccc1	SIRT5 block 28
O=C(C[C@H]1CC[C@H](NC(=O)c2ccncc2)[C@@H](CO)O1)NCC1CCCCC1	none (no result: SUMO HTRF inh, NSD2 HMT inh)
Cc1nc2c(C#N)cnn2c2c1CCNN2C	none (no result: NSD2 HMT inh)
Cc1cccc(NC(=S)Nc2ccccn2)c1	SIRT5 block 20
O=C(CNC(=O)c1ccccc1)N/N=C/c1cc(Br)ccc1O	none
CCN(CC(=O)Nc1c(F)cccc1F)C(=O)c1ccc2c(=O)n3c(nc2c1)CCC3	none (no result: SUMO HTRF inh)
c1coc(-c2nc3ccccc3nc2-c2ccco2)c1	CASP6 VEID inh 69 (no result: NSD2 HMT inh)
C[C@@H]1CN([C@@H](C)CO)C(=O)c2c(c3ccccc3n2C)-c2ccccc2CO[C@@H]1CN(C)Cc1cccc(O)c1	SIRT5 block 23 (no result: SUMO HTRF inh, NSD2 HMT inh)
CO[C@H]1CN(C)C(=O)c2ccc(NS(=O)(=O)CC(F)(F)F)cc2OC[C@H](C)N(CCC(F)(F)F)C[C@@H]1C	none (no result: SUMO HTRF inh, NSD2 HMT inh)
Cc1ccc(C(=O)N(C)CC(=O)Nc2ccc(Cl)c(C(F)(F)F)c2)cc1S(=O)(=O)N1CCCCC1	SIRT5 block 19 (no result: SUMO HTRF inh)
CC(C)S(=O)(=O)C1=NSC2=NC(=O)/C(=C\c3ccc(-c4cccc(C(=O)O)c4)o3)C(=N)N21	SIRT5 block 21
CC(C)N(C(=O)[C@H]1C[C@H](CC(=O)NCc2cccc(C(F)(F)F)c2)C(=O)N2CCc3c([nH]c4cc(CCC(=O)N(C)C)ccc34)[C@]12C)C(C)C	SIRT5 block 24 (no result: SUMO HTRF inh, NSD2 HMT inh)
C[C@H](CO)N1C[C@H](C)[C@H](CN(C)C(=O)Nc2ccccc2)Oc2ncc(C#CCN(C)C)cc2C1=O	none (no result: SUMO HTRF inh, NSD2 HMT inh)
CC(C)CC#Cc1ccc([C@@H]2[C@H]3CN(C(=O)Nc4ccccc4)CCCCN3[C@H]2CO)cc1	SIRT5 block 16 (no result: SUMO HTRF inh, NSD2 HMT inh)
